In all, about 69,000 compounds went through this assay and about 8,600 (12%) showed an effect of 50% or more. The sample as a whole holds a higher share of strong results than the screen did.
tested on: Plasmodium berghei; assay: Screen against P. berghei liver stage (PbLuc), transformed with Luciferase, at 10uM; assay type: functional, HepG2; conditions: tested at 10 uM

| SMILES | INHIBITION [%] |
| --- | --- |
| Cc1cc(C(=O)N2CCc3nc(N4CCCC4)nc(C)c3CC2)c(C)o1 | 67.5 |
| CCn1cc(CN2CCCC(c3[nH]ncc3-c3ccc(C)cc3)C2)cn1 (centres undefined) | 70.9 |
| Cc1cc(N)nc(SC2CCN(c3ccccc3F)C2=O)n1 (centres undefined) | 56.5 |
| CN1CCC2(CCCN(C(=O)c3cncn3C)C2)CC1 | 29 |
| CNc1ccc(Cl)cc1C(=O)N1CCC(Cn2cc(CN)nn2)CC1 | 21.2 |
| CN1CCOCC12CCN(Cc1ccoc1)CC2 | -13.2 |
| COCCN1CCN(Cc2ccc(C(C)=O)cc2)[C@H]2CS(=O)(=O)C[C@H]21 | 32.1 |
| Cc1cccc(NC(=O)c2[nH]nc(C(C)C)c2Br)n1 | 65 |
| Cc1n[nH]c(C)c1CC(=O)NCc1ccccc1Cl | 64.8 |
| Cc1nn(C)c(C)c1C1CCCN1C(=O)c1nccnc1N (centres undefined) | 12.7 |
| N#Cc1ncn(CCC(=O)Nc2cc(Cl)ccc2Cl)n1 | -22.1 |
| CC(=O)N1CC(=O)N(c2ccccc2)CC12CCN(Cc1nccs1)C2 (centres undefined) | -0.912 |
| CSc1ccc(NCc2csc(C)n2)cc1F | -35 |
| CN(C)C(=O)N1CCC2(CC1)CCN(c1ncccn1)C2 | -26.1 |
| Cc1cc(NC(=O)CN2CCCC2c2noc(C(C)C)n2)on1 (centres undefined) | -7.31 |
| Cc1cc(NCc2csc(-c3ccsc3)n2)no1 | -92.1 |
| c1cnn(CC2CCCN2c2ncnc3sccc23)c1 (centres undefined) | 79.7 |
| CC(C)OCc1ccccc1CNC(=O)C(C)S(=O)(=O)C(C)C (centres undefined) | 3.84 |
| CC(C)NC(=O)c1cc(Br)c2c(c1)OCCO2 | -48.4 |
| O=C(NCc1nn(-c2ccccc2)c2c1CCC2)NC1CCOCC1 | -6.11 |
| Cc1cccc(C(=O)N2CC[C@@H]3CN(c4ncccn4)CCO[C@@H]3C2)c1 | 4.27 |
| O=S(=O)(NCc1ccccc1Cn1cncn1)N1CCCCCC1 | 34.7 |

| SMILES | INHIBITION [%] |
| --- | --- |
| CCCc1nc(N(C)Cc2cnc(NC)nc2)c2cnn(C)c2n1 | 58.7 |
| CN(C)C(=O)CN1C[C@H]2CCN(Cc3ccccc3)CC[C@H]2S1(=O)=O | 60.3 |
| COc1ccc(-n2ccc(C(=O)N(CCN(C)C)C(C)C)n2)cc1 | 18.2 |
| Cc1cc(NC(N)=O)ccc1C(=O)N(C)C | 61 |
| O=C1CC[C@H]2CN(C3CCOCC3)CC[C@H]2N1CCC1=CCCCC1 | 58.5 |
| Cc1nc(CN2C[C@@H]3CN(C(=O)c4ccnnc4)C[C@@H]3C2=O)cs1 | 13.6 |
| CN1C(=O)COc2ccc(NC(=O)CCc3nc4cccnc4[nH]3)cc21 | 39.7 |
| COc1ccc(CNC(C)c2cn[nH]c2C)cc1 (centres undefined) | 11.8 |
| CN1CCCN(c2nccc(-c3cncnc3C3CCCCC3)n2)CC1 | 50.1 |
| NC(=O)c1ccc(NC(=O)Cn2cc(-c3ccccc3)ncc2=O)cc1 | 26.8 |
| Cc1nccn1-c1ccc(NS(=O)(=O)c2cccnc2)cn1 | 6.94 |
| OC(CNCCn1cccn1)c1ccc(Br)cc1 (centres undefined) | 25.6 |
| Cn1nc(C2CCN(C(=O)Cc3ccsc3)CC2)c2cccnc21 | 28 |
| CC1CCCCN1c1nc2c(c(=O)[nH]1)CCN(Cc1ccc(O)cc1)C2 (centres undefined) | 10 |
| CCc1nc(C2CCCN2CCn2cncn2)no1 (centres undefined) | 16.7 |
| c1cncc(N2CCCC3(CCN(CC4CCCO4)CC3)C2)c1 (centres undefined) | 3.58 |
| C[C@H](CCO)NS(=O)(=O)c1ccc(Br)cn1 | 21.7 |
| O=C1NCc2ccccc2CC12CCN(Cc1ccccc1Cl)CC2 | 36.6 |
| CCN1C[C@H]2[C@@H](C1)N(S(=O)(=O)c1ccccc1F)CC[C@H]2OC | 32.2 |
| CCN(CC1COc2ccccc2O1)C(=O)CCn1cncn1 (centres undefined) | -4.4 |
| CC(C)n1ccnc1CN1CCOC(C)(C(=O)N2CCOCC2)C1 (centres undefined) | 38.2 |
| COC(=O)c1ccc(Cn2nc(C)cc2C)cc1 | -60.4 |

| SMILES | INHIBITION [%] |
| --- | --- |
| Cc1cc(C)nc(Nc2cc(C3CCCN(C)C3)nc(C)n2)n1 (centres undefined) | 46.1 |
| COc1ccc(CN(Cc2cncn2C)CC2CCCO2)cc1OC (centres undefined) | 15.9 |
| CN(CCOc1ccccc1F)C1CCOC1=O (centres undefined) | 33 |
| COc1ncc(CN2CCCC(c3[nH]ncc3S(C)(=O)=O)C2)cn1 (centres undefined) | 7.05 |
| N#Cc1ccc(CNC(=O)NCCC(=O)NC2CCCC2)c(F)c1 | 17.1 |
| Cn1ccc(C2CCCCN2C(=O)c2cccc(Cn3cccn3)c2)n1 (centres undefined) | 15 |
| Cc1ccc(CN2CC[C@H]3CO[C@H](CN(C)C)[C@H]3C2)o1 | 53.9 |
| Cc1cc(NC(=O)c2ccc(C)c(F)c2)[nH]n1 | -30.8 |
| O=C(Cc1ccc(F)cc1)N1CCCC(c2n[nH]c3nccnc23)C1 (centres undefined) | 23.2 |
| COc1ccc(CCNc2cc(-c3nc(C)no3)ccn2)cc1OC | 10.8 |
| CC(NC(=O)CCC(=O)c1cccs1)c1nnc2n1CCC2 (centres undefined) | -31.5 |
| Cn1cc(CN2CC[C@H]3O[C@H](C(=O)NC4CC4)CC[C@H]32)c2ccccc21 | 66.8 |
| CN1CCc2[nH]cnc2C12CCN(Cc1ccc3nsnc3c1)CC2 | 33.4 |
| C[C@@H]1CN(c2ccc(C#N)cn2)CC[C@@]1(O)C1CCOCC1 | 24.76 |
| O=C(Nc1nc2c(s1)CN(S(=O)(=O)C1CC1)CC2)Nc1ccccc1F | 64.5 |
| COCCOc1ncccc1CNC(=O)N1CCOCC1 | 44.3 |
| Cc1ccc(N2CCC3(CN(CCO)CCC3(F)F)C2)nn1 (centres undefined) | 39.5 |
| CC(C)CCC(=O)N1CCN(C(C)c2nnc(CC(C)C)o2)CC1 (centres undefined) | 13.8 |
| CCOc1ccc(CN2CCN(CCOC)[C@@H]3CS(=O)(=O)C[C@@H]32)cc1 | 45.8 |
| Cc1nc(CN2C(=O)CC[C@@H]3[C@H]2CCN3C(=O)c2ccccn2)cs1 | 48.6 |
| CN1CC2(CCCN(Cc3nnc(-c4cccc(F)c4)o3)C2)OC1=O (centres undefined) | 19.4 |
| COCC1(C(=O)N[C@H]2CN(c3noc(C)n3)C[C@@H]2C2CC2)CCC1 | 2.79 |

| SMILES | INHIBITION [%] |
| --- | --- |
| COc1ccccc1-n1c(C)cc(CNC(=O)NC(C)C)c1C | 25.1 |
| Cc1ccc(CN2CC[C@H]3[C@H](CO[C@H]3CN(C)C)C2)o1 | 13.1 |
| Cc1nn2cccnc2c1C(=O)N1CCCC(n2ccnc2C)C1 (centres undefined) | 2.3 |
| COc1ccc(OCCN(C)Cc2nc3c(cnn3C)c(=O)[nH]2)cc1 | 38.8 |
| CCC(C)(CC)NC(=O)COc1nn(C)c2nc(C)cc(C)c12 | 48.1 |
| Cc1nn(C)c(Cl)c1CNCc1cccnc1N1CCOCC1 | 41.8 |
| CN(Cc1n[nH]c2c1CCC2)C(=O)c1cccc(CCC(C)(C)O)c1 | 68.5 |
| CCOC(=O)CNC(=O)NCc1cc(C)n(-c2ccccc2OC)c1C | 63.1 |
| CC1CN(Cc2nnsc2Cl)CCN1c1nccs1 (centres undefined) | 20.2 |
| c1cc(-c2nccn2CCc2nc3c(s2)CCC3)ccn1 | 11.6 |
| N#Cc1c(Cl)nsc1NCCN1CCOCC1 | 39.9 |
| O=C(Cc1cccnc1)N1CCC2(CC1)CCN(C1CCOCC1)C2 | -3.19 |
| CCOc1ccccc1CN1CCc2nc3ccsc3c(=O)n2CC1 | 49.6 |
| CCn1cc(CN2CCCN(C(=O)c3ccoc3C)CC2)cn1 | -19.9 |
| O=c1n(Cc2cccc(C(F)(F)F)c2)nc2ncccn12 | -39.3 |
| CCn1cc(CN2CCCN(C(=O)CCc3cccs3)CC2)cn1 | 11.4 |
| CC(=O)N(Cc1c(F)cccc1F)C1CCCC1 | 58.3 |
| Cc1ccc(Sc2nccn(C)c2=O)cc1 | -53.1 |
| CCOC(=O)N1CCC2(CC1)N=C(CCC(C)C)NC2=O | -65 |
| CS(=O)(=O)NCCC1CCCN(Cc2ccccc2F)C1 (centres undefined) | 43.1 |
| O=C1CCCN1CCCN1CCCCC1Cn1cncn1 (centres undefined) | 50.4 |
| O=C(O)c1ccccc1-n1cnc(CN2CCCCCC2)c1 | 14.6 |

| SMILES | INHIBITION [%] |
| --- | --- |
| CN1CCOC(C(=O)Nc2nc(-c3ccccc3F)n[nH]2)C1 (centres undefined) | -35.9 |
| CCN(CC)S(=O)(=O)N1CCCC1CC(=O)c1cccs1 (centres undefined) | -2.74 |
| CCc1ccc(CC(=O)N2CCN(c3nccn3C)CC2)cc1 | 27 |
| Fc1ccc(COCC2CCN(Cc3ccccn3)CC2)cc1 | -56.4 |
| Cc1cc(C(=O)N2CCC(n3nc(C)cc3C)C2)c2ccc(F)cc2n1 (centres undefined) | 37.3 |
| CCc1ccc(C(=O)Nc2cc(N3CCNC3=O)ccc2Cl)o1 | 32.9 |
| Clc1cccc(-n2cnnn2)c1N1CCOCC1 | 1.86 |
| CC(=O)N[C@@H]1CN(C(=O)CC2CCOCC2)C[C@H]1O | -5.8 |
| C[S+]([O-])c1ccc(CNc2ccc(F)cc2OC(F)F)cc1 (centres undefined) | 38.5 |
| Cc1c(Br)cnn1CCC(=O)N(C)Cc1c(Cl)cnn1C | 32.2 |
| CCc1nc(C)c(C(=O)N2CCCC(c3noc(C)n3)C2)s1 (centres undefined) | 45.4 |
| c1ncc2c(n1)CN(c1ncnc3[nH]ccc13)CC2 | 32.7 |
| O=C(C[S+]([O-])Cc1ccc(F)cc1)N1CCc2sccc2C1 (centres undefined) | 80.3 |
| OCCOc1ccc(NCc2cc(F)cc3cccnc23)cn1 | -116 |
| Cc1ccc(NC2CCN(C(=O)c3cccc4[nH]ncc34)CC2)nn1 | 55.4 |
| Cc1nn(C)c(C)c1C1CCCN1Cc1nc2ccccc2n1C (centres undefined) | -55.4 |
| COc1cc(Oc2ccc(C(F)(F)F)cn2)ccc1CN1CCCC1 | 91.5 |
| CC(C)C(NC(=O)Cc1ccccc1)C(=O)NCc1ccc(O)nc1 (centres undefined) | 0.991 |
| CC(C)CN1CCc2[nH]cnc2C12CCN(C(=O)c1cccnc1)CC2 | 16.6 |
| CNC(=O)c1n[nH]c2c1C(c1cccc3[nH]ccc13)CC(=O)N2 (centres undefined) | 24.4 |
| Cc1cccc(OCCNC(=O)CN2CCCC2c2noc(C)n2)c1 (centres undefined) | 6.905 |

— ChEMBL document CHEMBL4513216, “Probing the Open Global Health Chemical Diversity Library for Multistage-Active Starting Points for Next-Generation Antimalarials” (ACS Infect Dis, 2020)
